In PubChem BioAssay (NCATS):
Where “and” joins values, the source holds several entries; their conditions need not be identical. Equal values may be shown once. Results filed as inconclusive are left out. Calls of active or inactive are those of the source. Unless noted, the call rests on the fitted dose curve; in most records, active means well fitted curve in the direction sought with a large enough effect; inconclusive means small, poorly fitted or top-dose-only effect, or another doubt; inactive means no such curve, though single readings can be large; an effect the other way counts as inactive or inconclusive.

Key:
[1] = qHTS assay for small molecule disruptors of the mitochondrial membrane potential - 1 hr assay (AID 651754; calls by dose curve; further: on the % scale 0 is the no-effect control and ±100 the full control effect; nearly all actives have a fitted effect of over 35% in size)
Method in brief: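 HepG2, 2,000 cells/well, overnight attachment; cpd or DMSO 1 hr, 37C/5% CO2; Mito-MPS dye 30 min, 37C; fluorescence monomer (490/535) and aggregate (540/590).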

[2] = qHTS assay for small molecule disruptors of the mitochondrial membrane potential - 5 hr assay (AID 651755; calls by dose curve; further: on the % scale 0 is the no-effect control and ±100 the full control effect; nearly all actives have a fitted effect of over 40% in size)
Method in brief: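 HepG2 cells, attached overnight at 37C, were exposed to compound or DMSO for 5 hr at 37C, 5% CO2. Mito-MPS dye was then added for 30 min, and fluorescence read at 490/535 nm (monomers) and 540/590 nm (aggregates).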

[3] = molecular target: Tumor necrosis factor (Homo sapiens) (UniProt P01375); experiment: qHTS assay to identify small molecules that stimulate Tumor Necrosis Factor-alpha (TNF-alpha) secretion (AID 651757; active means well fitted curve in the direction sought with a large enough effect in the signal ratio; the % refers to the signal ratio; further: 0% is about no effect)
Method in brief: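 Read-out is HTRF, a TR-FRET sandwich of cryptate- and XL665-labeled anti-TNF-alpha antibodies detecting cytokine secreted by THP-1 cells. Cells had been incubated with test compounds at 37 C for 17 hrs beforehand.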

[4] = qHTS assay for environmental chemicals that activate the Aryl hydrocarbon Receptor (AhR) signaling pathway (AID 651777); details: 1A2-DRE human hepatoma cells, luciferase, 24 h; activation: active compounds read high; further: % of control where 0% means no effect; nearly all actives have a fitted effect of over 15% in size
Method in brief: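 Concentration–response screening used 1,200 1A2-DRE cells per well, 24 hr compound exposure (37 C, 5% CO2), and One-Glo luminescence as the AhR-driven CYP1A2 reporter signal.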

[5] = molecular target: Peroxisome proliferator-activated receptor alpha (Homo sapiens) (UniProt Q07869); experiment: qHTS assay for small molecule agonists of the peroxisome proliferator-activated receptor alpha (PPARalpha) signaling pathway (AID 651778); details: PathHunter PPARalpha complementation, chemiluminescence, 6 h; active compounds read high; further: % of control where 0% means no effect
Method in brief: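 Cells plated at 2,000/well and held overnight at 37 C, 5% CO2, then compound added by pin tool for 6 hr; after PathHunter detection reagent and 60 min at room temperature, chemiluminescence from enzyme complementation was read.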

[6] = molecular target: Nuclear receptor ROR-gamma (Homo sapiens) (UniProt P51449); experiment: qHTS assay for small molecule antagonists of the retinoid-related orphan receptor gamma (ROR-gamma) signaling pathway (AID 651802);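 further: luciferase reporter luminescence driven by ROR response element; series mostly up to about 92 µM; on the % scale 0 is the no-effect control and ±100 the full control effect; nearly all actives have a fitted effect of over 60% in size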
Method in brief: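 CHO, TET-inducible ROR + RORE-LUC reporter, 1536-well qHTS. Compound pinned, doxycycline added, 16hr 37C/5% CO2. ONE-Glo, 30 min RT, luminescence; signal drop scored as antagonism.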

[7] = qHTS assay for small molecule agonists of the antioxidant response element (ARE) signaling pathway measured by Nrf2-dependant transcriptional activity (AID 720636; active means well fitted curve in the direction sought with a large enough effect in the repeat runs; an effect the other way counts as inactive or inconclusive;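 further: HepG2 cells with an ARE-driven luciferase reporter; % of control where 0% means no effect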)
Method in brief: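 Attachment 6 hr at 37 C, then compound versus DMSO vehicle for 16 hr in ARE-luc HepG2 cells (1% dialyzed FBS); luminescence recorded 30 min after ONE-Glo addition at room temperature.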

[8] = qHTS assay for small molecule antagonists of the retinoid-related orphan receptor gamma (ROR-gamma) signaling pathway - cell viability counter screen (AID 720652; active means well fitted curve in the direction sought with a large enough effect in the repeat runs; an effect the other way counts as inactive or inconclusive;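 further: series mostly up to about 92 µM; compound exposure lasted 16 hr before ATP read; on the % scale 0 is the no-effect control and ±100 the full control effect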)
Method in brief: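 Luminescence from CellTiter-Glo after 30 min at room temperature reported cellular ATP as the cytotoxicity measure. Cells were the CHO reporter line with doxycycline-induced ROR-gamma expression, exposed to compound for 16 hr at 37 C.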

[9] = qHTS assay for small molecule agonists of the antioxidant response element (ARE) signaling pathway measured by Nrf2-dependant transcriptional activity - cell viability counter screen (AID 720653; active means well fitted curve in the direction sought with a large enough effect in the repeat runs; an effect the other way counts as inactive or inconclusive; further: on the % scale 0 is the no-effect control and ±100 the full control effect); details: ARE-bla HepG2 viability, CellTiter-Glo ATP luminescence, 16 h; active compounds read low
Method in brief: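 ARE-bla HepG2 cells (2,000/well) rested 5 hrs at 37C/5% CO2, then exposed to compounds in DMSO for 16 hrs. Viability was read in the same wells as intracellular ATP by luminescence, 30 min at room temperature after reagent addition.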

Chain of Peroxisome proliferator-activated receptor alpha (Homo sapiens) (Q07869 whole entry, looked up): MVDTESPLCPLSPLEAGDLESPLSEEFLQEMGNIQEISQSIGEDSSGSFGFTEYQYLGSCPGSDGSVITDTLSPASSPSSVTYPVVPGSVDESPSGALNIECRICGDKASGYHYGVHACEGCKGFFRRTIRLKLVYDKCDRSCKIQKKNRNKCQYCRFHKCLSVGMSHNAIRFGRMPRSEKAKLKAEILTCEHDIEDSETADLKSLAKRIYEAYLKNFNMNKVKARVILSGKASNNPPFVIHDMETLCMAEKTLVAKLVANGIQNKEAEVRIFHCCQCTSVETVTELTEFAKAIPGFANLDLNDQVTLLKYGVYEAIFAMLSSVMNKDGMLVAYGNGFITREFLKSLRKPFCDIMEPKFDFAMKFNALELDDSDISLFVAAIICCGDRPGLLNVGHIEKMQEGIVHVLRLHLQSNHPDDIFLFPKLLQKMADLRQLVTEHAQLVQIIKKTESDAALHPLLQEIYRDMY
Chain of Tumor necrosis factor (Homo sapiens) (P01375 whole entry, looked up): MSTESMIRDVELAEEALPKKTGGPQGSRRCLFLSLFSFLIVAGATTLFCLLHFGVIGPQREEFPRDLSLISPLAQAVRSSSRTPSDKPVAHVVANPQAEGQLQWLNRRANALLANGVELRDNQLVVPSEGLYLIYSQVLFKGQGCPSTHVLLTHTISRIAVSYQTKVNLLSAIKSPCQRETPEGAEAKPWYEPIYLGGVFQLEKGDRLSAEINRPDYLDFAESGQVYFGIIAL
Chain of Nuclear receptor ROR-gamma (Homo sapiens) (P51449 whole entry, looked up): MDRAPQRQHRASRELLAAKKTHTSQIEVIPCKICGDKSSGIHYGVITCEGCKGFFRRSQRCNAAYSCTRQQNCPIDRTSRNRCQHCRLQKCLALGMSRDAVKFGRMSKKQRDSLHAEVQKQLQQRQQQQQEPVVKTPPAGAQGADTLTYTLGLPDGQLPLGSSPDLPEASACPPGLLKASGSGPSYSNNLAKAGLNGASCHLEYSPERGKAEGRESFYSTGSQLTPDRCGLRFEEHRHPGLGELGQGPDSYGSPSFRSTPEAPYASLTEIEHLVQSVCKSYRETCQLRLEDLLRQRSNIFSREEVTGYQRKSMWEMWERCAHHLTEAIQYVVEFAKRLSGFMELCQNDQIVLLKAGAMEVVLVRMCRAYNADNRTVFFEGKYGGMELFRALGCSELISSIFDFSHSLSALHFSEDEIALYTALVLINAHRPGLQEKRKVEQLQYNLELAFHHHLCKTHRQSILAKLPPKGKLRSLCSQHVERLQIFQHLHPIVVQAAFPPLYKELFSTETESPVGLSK

C=CCCCCCC
inactive: Potency [1] | Potency [2] | Potency [3] | activation [4] 0.992% | max response [5] -3.21% | Potency [6] | outcome [7] | Potency [8] | max response [9] -7.1%

Nc1cccc(S(=O)(=O)O)c1
inactive: Potency [1] | Potency [2] | Potency [3] | activation [4] -0.739% | max response [5] -1.84% | Potency [6] | outcome [7] | Potency [8] | max response [9] 8.17%

O=C(Cl)c1ccccc1[N+](=O)[O-]
inactive: Potency [1] | Potency [2] | Potency [3] | activation [4] 0.05% | max response [5] 3.57% | Potency [6] | outcome [7] | Potency [8] | max response [9] 18.8%

CC(=O)Nc1ccc(C)cc1
inactive: Potency [1] | Potency [2] | Potency [3] | activation [4] -0.295% | max response [5] -1.18% | Potency [6] | outcome [7] | Potency [8] | max response [9] 2.3%

Cc1ccccc1C(N)=O
inactive: Potency [1] | Potency [2] | Potency [3] | activation [4] -0.0237% | max response [5] -0.838% | Potency [6] | outcome [7] | Potency [8] | max response [9] -2.23%

c1ccc(Nc2ccccc2)cc1
inactive: Potency [1] | Potency [2] | Potency [3] | activation [4] 0.217% and 3.92% | max response [5] -3.04% and -2.25% | Potency [6] | outcome [7] | Potency [8] | max response [9] -1.43% and -3.7%

CCC(C)(C)C(=O)O
inactive: Potency [1] | Potency [2] | Potency [3] | activation [4] 0.179% | max response [5] -5.15% | Potency [6] | outcome [7] | Potency [8] | max response [9] -0.295%

CCCCN(CCO)CCCC
inactive: Potency [1] | Potency [2] | Potency [3] | activation [4] -0.692% | max response [5] -1.07% | Potency [6] | outcome [7] | Potency [8] | max response [9] -4.16%

CC(=O)CC(C)C
inactive: Potency [1] | Potency [2] | Potency [3] | activation [4] -0.041% | max response [5] -2.67% | Potency [6] | outcome [7] | max response [9] 4.78%

CC(=O)OCc1ccco1
inactive: Potency [1] | Potency [2] | Potency [3] | activation [4] 1.48% | max response [5] -0.503% | Potency [6] | outcome [7] | Potency [8] | max response [9] -8.3%

C[C@@H]1CC2(OC[C@]3(C)O[C@H]23)O[C@H]2C[C@@]3(C)[C@@H]4CC[C@H]5C(C)(C)C(O[C@@H]6OC[C@@H](O)[C@H](O)[C@H]6O)CC[C@@]56C[C@@]46CC[C@]3(C)[C@@H]12 (stereo partly drawn)
inactive: Potency [1] | Potency [2] | Potency [3] | activation [4] -1.5% | max response [5] 0.712% | Potency [6] | outcome [7] | Potency [8] | max response [9] -3.07%

Cc1ccc(C)c([N+](=O)[O-])c1
inactive: Potency [1] | Potency [2] | Potency [3] | activation [4] 0.781% | max response [5] -2.55% | Potency [6] | outcome [7] | Potency [8] | max response [9] -4.07%

Cc1ccc(Br)cc1
inactive: Potency [1] | Potency [2] | Potency [3] | activation [4] 0.745% | max response [5] -0.752% | Potency [6] | outcome [7] | Potency [8] | max response [9] -9.09%

CCCCC(CC)COCC1CO1 (stereo not drawn)
inactive: Potency [1] | Potency [2] | Potency [3] | activation [4] -1.2% | max response [5] -0.684% | Potency [6] | outcome [7] | Potency [8] | max response [9] -19%

CC(=O)OC(C)C
inactive: Potency [1] | Potency [2] | Potency [3] | activation [4] -2.35% | max response [5] -3.3% | Potency [6] | outcome [7] | Potency [8] | max response [9] -4.19%

Cc1cccc2ccccc12
inactive: Potency [1] | Potency [2] | Potency [3] | activation [4] -0.124% | max response [5] -1.89% | Potency [6] | outcome [7] | Potency [8] | max response [9] -3.61%

CCCC=O
inactive: Potency [1] | Potency [2] | Potency [3] | activation [4] -0.933% | max response [5] 2.48% | Potency [6] | outcome [7] | Potency [8] | max response [9] -6.36%

CCOc1cccc(N)c1
inactive: Potency [1] | Potency [2] | Potency [3] | activation [4] 1.67% | max response [5] 0.865% | Potency [6] | outcome [7] | Potency [8] | max response [9] -7.78%

CSCCC=O
inactive: Potency [1] | Potency [2] | Potency [3] | activation [4] -0.987% | max response [5] 13.7% | Potency [6] | outcome [7] | max response [9] -0.733%

C=CC(=O)OCCCC
inactive: Potency [1] | Potency [2] | Potency [3] | activation [4] 0.108% | max response [5] 0.0985% | Potency [6] | outcome [7] | Potency [8] | max response [9] -3.72%

CC/C=C1/OC(=O)c2ccccc21
inactive: Potency [1] | Potency [2] | Potency [3] | activation [4] 0.751% | max response [5] -2.48% | Potency [6] | outcome [7] | Potency [8] | max response [9] 4.48%

CCC(C)(C)OC
inactive: Potency [1] | Potency [2] | Potency [3] | activation [4] 0.579% | max response [5] -8.98% | Potency [6] | outcome [7] | Potency [8] | max response [9] -14.5%

COc1ccc(N)c(C)c1
inactive: Potency [1] | Potency [2] | Potency [3] | activation [4] 1.75% | max response [5] -5.31% | Potency [6] | outcome [7] | Potency [8] | max response [9] -1.87%

CCCCOCCOCCSC#N
inactive: Potency [1] | Potency [2] | Potency [3] | activation [4] -0.297% | max response [5] 0.043% | Potency [6] | outcome [7] | Potency [8] | max response [9] -6.26%

CC(=O)Nc1ccc(N)cc1
inactive: Potency [1] | Potency [2] | Potency [3] | activation [4] -0.109% | max response [5] 0.154% | Potency [6] | outcome [7] | Potency [8] | max response [9] 2.9%

CC(C)(O)CCC(C)(C)O
inactive: Potency [1] | Potency [2] | Potency [3] | activation [4] 1.58% | max response [5] -3.81% | Potency [6] | outcome [7] | Potency [8] | max response [9] -2.27%

CCC=O
inactive: Potency [1] | Potency [2] | Potency [3] | activation [4] -0.0092% | max response [5] -0.926% | outcome [7] | Potency [8] | max response [9] -3.76%

O=C(O[C@@H](C(=O)O)[C@@H](OC(=O)c1ccccc1)C(=O)O)c1ccccc1
inactive: Potency [1] | Potency [2] | Potency [3] | activation [4] -0.0103% | max response [5] 3.38% | outcome [7] | Potency [8] | max response [9] -4.37%
